Measured values as given in PubChem BioAssay (Tox21).
Several values for one entry are separate records, joined by “and”; a condition that tells them apart may be missing. Identical values can stand only once. Records with an inconclusive call do not appear. A call without a number means that no potency is given here. Where a structure was tested more than once in an assay, its records may differ in their call. Activity calls are given as the source filed them. Unless noted, calls follow the shape of the dose curve; as a rule, active = well fitted curve in the direction sought with a large enough effect in the repeat runs; inconclusive = weak or mixed curves; inactive = no such curve, though single readings can be large; an effect the other way counts as inactive or inconclusive.

Assays:
[1] = qHTS assay to test for compound auto fluorescence at 535 nm (green) in HEK293 cells (AID 720680)
[2] = qHTS assay to test for compound auto fluorescence at 460 nm (blue) in HEK293 cell free culture (AID 720681)
Outline: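 Compounds were added to cell-free DMEM with 10% FBS and fluorescence read directly. The blue channel used 405 nm excitation and 460 nm emission, with triamterene as the reference fluorophore.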

[3] = qHTS assay to test for compound auto fluorescence at 535 nm (green) in HEK293 cell free culture (AID 720682)
Outline: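 Using fluorescein as calibrant, autofluorescence was quantified at 485/535 nm in cell-free DMEM containing 10% FBS after pintool addition of compound or vehicle.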

[4] = qHTS assay to test for compound auto fluorescence at 590 nm (red) in HepG2 cell free culture (AID 720684)
Outline: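 Rose Bengal sodium served as the reference for red signal. Test compounds were dispensed into serum-containing MEM (10% FBS) without cells, and plates were read at 540/590 nm.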

[5] = qHTS assay to test for compound auto fluorescence at 460 nm (blue) in HepG2 cell free culture (AID 720685)
Outline: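 Cell-free plates of MEM plus 10% FBS received 23 nL compound or DMSO vehicle; blue-channel (405/460 nm) intensity scored against triamterene as reference fluorophore.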

[6] = qHTS assay to test for compound auto fluorescence at 535 nm (green) in HepG2 cell free culture (AID 720686)
[7] = target: Glucocorticoid receptor (Homo sapiens) (UniProt P04150); assay: qHTS assay to identify small molecule agonists of the glucocorticoid receptor (GR) signaling pathway (AID 720691; active = well fitted activation curve with a large enough effect in the signal ratio in the repeat runs, not every such curve was filed as active; the % refers to the signal ratio)
Outline: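 Steps: seed GR-bla HeLa cells, incubate 4 h at 37 C/5% CO2; pin-transfer DMSO-dissolved compounds; incubate 18 h at 37 C; add LiveBLAzer B/G FRET substrate; after 2 h at room temperature, measure fluorescence.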

[8] = qHTS assay to identify small molecule antagonists of the glucocorticoid receptor (GR) signaling pathway - cell viability counter screen (AID 720693); also: nearly all actives have a fitted effect of over 55% in size
[9] = qHTS assay for identifying genotoxic compounds that show differential cytotoxicity against isogenic chicken DT40 cell lines with known DNA damage response pathways - wild type cell line (AID 743012); also: nearly all actives have a fitted effect of over 60% in size; also: potency is read from the fitted curve at half-maximal effect
Outline: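 Cytotoxicity in repair-proficient parental chicken DT40 cells serves as the comparator for Rad54/Ku70- and Rev3-deficient lines. Cells were exposed to compounds for 40 h at 37 C/5% CO2, and ATP-based luminescence (CellTiter-Glo) measured viability.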

[10] = qHTS assay for identifying genotoxic compounds that show differential cytotoxicity against isogenic chicken DT40 cell lines with known DNA damage response pathways - Rev3 mutant cell line (AID 743014); also: nearly all actives have a fitted effect of over 55% in size; also: potency is read from the fitted curve at half-maximal effect
[11] = qHTS assay for identifying genotoxic compounds that show differential cytotoxicity against isogenic chicken DT40 cell lines with known DNA damage response pathways - Rad54/Ku70 mutant cell line (AID 743015); also: nearly all actives have a fitted effect of over 60% in size; also: potency is read from the fitted curve at half-maximal effect
[12] = qHTS assay to identify small molecule antagonists of the androgen receptor (AR) signaling pathway - cell viability counter screen (AID 743033; also: nearly all actives have a fitted effect of over 45% in size)
[13] = qHTS assay to identify small molecule antagonists of the androgen receptor (AR) signaling pathway using the MDA cell line - cell viability counter screen (AID 743041; also: nearly all actives have a fitted effect of over 45% in size)
Outline: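 Cytotoxicity counter screen: MDA-kb2 AR-luc cells, compound + R1881, 16 h, 37C, 0% CO2; CellTiter-Fluor added at 15.5 h, fluorescence read after 30 min.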

[14] = qHTS assay to test for compound auto fluorescence at 460 nm (blue) in HepG2 cells (AID 720687)
Outline: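 HepG2 cells in MEM with 10% FBS, attached overnight at 37 C, were exposed to compound or DMSO for 1 hr at 37 C, 5% CO2. Blue fluorescence was read at 405/460 nm, with triamterene as reference fluorophore.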

[15] = qHTS assay to test for compound auto fluorescence at 590 nm (red) in HEK293 cell free culture (AID 720683)
Outline: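 Cell-free wells of DMEM with 10% FBS received compound, and intrinsic fluorescence was read at excitation/emission 540/590 nm. Values expressed as equivalence to Rose Bengal sodium.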

[16] = target: Androgen receptor (Homo sapiens) (UniProt P10275); assay: qHTS assay to identify small molecule antagonists of the androgen receptor (AR) signaling pathway (AID 743035; active = well fitted inhibition curve with a large enough effect in the signal ratio in the repeat runs, not every such curve was filed as active; the % refers to the signal ratio)
Outline: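 Steps: seed AR-UAS-bla GripTite HEK293 cells, incubate 4 h at 37C; pin in test compound, then add agonist R1881; incubate 16 h at 37C; add LiveBLAzer B/G FRET substrate, 2 h at room temperature; read fluorescence.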

[17] = target: Androgen receptor (Homo sapiens) (UniProt P10275); assay: qHTS assay to identify small molecule agonists of the androgen receptor (AR) signaling pathway using the MDA cell line (AID 743040; also: nearly all actives have a fitted effect of over 20% in size); details: MDA-kb2 AR-luc cells, MMTV luciferase, 16 h; at 70.3 µM (top of the series); stronger effect = higher value
Outline: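 Luciferase read-out, ONE-Glo, 30 min RT. Cells: MDA-kb2 AR-luc, MMTV promoter with AR and GR response elements. Compound exposure 16 h, 37C, 0% CO2, after 5 h pre-incubation. qHTS agonist mode.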

[18] = target: Androgen receptor (Homo sapiens) (UniProt P10275); assay: qHTS assay to identify small molecule antagonists of the androgen receptor (AR) signaling pathway using the MDA cell line (AID 743042; also: nearly all actives have a fitted effect of over 55% in size)
Outline: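 MDA-kb2 breast carcinoma cells carrying MMTV-luciferase (AR/GR responsive) were co-treated with compounds and the agonist R1881 for 16 h at 37C. Inhibition read as ONE-Glo luminescence; CellTiter-Fluor fluorescence measured in parallel for cytotoxicity.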

Sequence of Glucocorticoid receptor (Homo sapiens) (P04150 whole entry, looked up): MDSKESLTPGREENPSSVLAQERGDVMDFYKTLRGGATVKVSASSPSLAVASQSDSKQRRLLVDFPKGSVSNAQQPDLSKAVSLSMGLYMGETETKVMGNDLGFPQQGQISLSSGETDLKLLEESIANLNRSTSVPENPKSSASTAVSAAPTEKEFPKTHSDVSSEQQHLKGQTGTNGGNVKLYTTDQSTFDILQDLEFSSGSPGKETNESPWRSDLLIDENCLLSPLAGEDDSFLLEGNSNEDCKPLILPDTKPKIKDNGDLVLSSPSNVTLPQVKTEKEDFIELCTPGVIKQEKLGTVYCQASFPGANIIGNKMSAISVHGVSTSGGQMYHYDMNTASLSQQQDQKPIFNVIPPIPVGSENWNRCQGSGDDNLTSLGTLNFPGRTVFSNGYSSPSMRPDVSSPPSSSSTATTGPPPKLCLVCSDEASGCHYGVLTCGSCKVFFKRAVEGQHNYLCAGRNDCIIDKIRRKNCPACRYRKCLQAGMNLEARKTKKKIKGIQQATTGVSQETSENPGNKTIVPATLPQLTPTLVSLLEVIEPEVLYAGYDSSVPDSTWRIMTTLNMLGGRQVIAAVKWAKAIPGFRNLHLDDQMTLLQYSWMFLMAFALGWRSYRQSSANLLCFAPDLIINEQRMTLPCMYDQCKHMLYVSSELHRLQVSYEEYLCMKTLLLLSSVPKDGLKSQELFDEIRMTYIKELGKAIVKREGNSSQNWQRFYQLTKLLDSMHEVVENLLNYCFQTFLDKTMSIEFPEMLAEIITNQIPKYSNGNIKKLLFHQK
Sequence of Androgen receptor (Homo sapiens) (P10275 whole entry, looked up): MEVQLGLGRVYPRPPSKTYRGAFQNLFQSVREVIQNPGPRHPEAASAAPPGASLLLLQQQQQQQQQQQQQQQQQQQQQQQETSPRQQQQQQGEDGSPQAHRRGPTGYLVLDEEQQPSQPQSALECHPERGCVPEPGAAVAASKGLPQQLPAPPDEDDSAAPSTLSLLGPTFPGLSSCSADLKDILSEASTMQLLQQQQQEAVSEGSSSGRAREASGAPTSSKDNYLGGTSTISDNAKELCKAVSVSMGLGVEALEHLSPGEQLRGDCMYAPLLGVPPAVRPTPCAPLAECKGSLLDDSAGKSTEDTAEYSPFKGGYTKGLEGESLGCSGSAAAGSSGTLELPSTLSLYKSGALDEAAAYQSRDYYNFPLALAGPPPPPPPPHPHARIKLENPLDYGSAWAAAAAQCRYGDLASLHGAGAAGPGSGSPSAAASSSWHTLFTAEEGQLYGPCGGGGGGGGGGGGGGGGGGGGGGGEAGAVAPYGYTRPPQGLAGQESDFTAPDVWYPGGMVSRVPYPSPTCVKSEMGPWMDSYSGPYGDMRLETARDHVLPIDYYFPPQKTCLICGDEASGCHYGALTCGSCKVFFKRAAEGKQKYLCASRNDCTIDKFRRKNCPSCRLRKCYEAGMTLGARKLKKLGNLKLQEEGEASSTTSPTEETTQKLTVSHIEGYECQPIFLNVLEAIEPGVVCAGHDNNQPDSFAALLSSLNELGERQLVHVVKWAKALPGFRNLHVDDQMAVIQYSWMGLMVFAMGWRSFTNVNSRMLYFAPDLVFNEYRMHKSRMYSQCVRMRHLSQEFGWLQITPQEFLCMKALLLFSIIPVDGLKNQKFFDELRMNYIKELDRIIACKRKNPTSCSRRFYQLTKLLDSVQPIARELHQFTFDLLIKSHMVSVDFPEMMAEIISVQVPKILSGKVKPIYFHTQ

SMILES | outcome [1] | Potency [2] | outcome [3] | outcome [4] | Potency [5] | outcome [6] | outcome [7] | Potency [8] | Potency [9] | Potency [10] | Potency [11] | Potency [12] | Potency [13] | Potency [14] | outcome [15] | Potency [16] | activity change [17] | Potency [18]
N#Cc1cccnc1 | inactive | inactive | inactive | inactive | inactive | inactive | inactive | inactive | inactive | inactive | inactive | inactive | inactive | – | – | – | – | –
Nc1ccc([N+](=O)[O-])cc1N | inactive | inactive | inactive | inactive | inactive | inactive | – | inactive | 27.3 µM (active) | 43.2 µM (active) and inactive | 13.7 µM (active) and 19.3 µM (active) | inactive | – | inactive | – | – | – | –
CCNc1nc(Cl)nc(NC(C)(C)C#N)n1 | inactive | inactive | inactive | inactive | inactive | inactive | – | inactive | inactive | inactive | inactive | inactive | inactive | – | – | – | – | –
CCCCOCCOC(C)=O | inactive | inactive | inactive | inactive | inactive | inactive | – | inactive | inactive | inactive | inactive | inactive | inactive | – | – | – | – | –
ClC(Cl)(Cl)c1ccccc1 | inactive | inactive | inactive | inactive | inactive | inactive | – | inactive | inactive | inactive | inactive | inactive | inactive | inactive | – | – | – | –
CN(C)c1nc(=O)n(C2CCCCC2)c(=O)n1C | inactive | inactive | inactive | inactive | inactive | inactive | – | inactive | inactive | inactive | inactive | inactive | inactive | – | – | – | – | –
CC(C)Nc1nc(Cl)nc(NC(C)C)n1 | inactive | inactive | inactive | inactive | inactive | inactive | – | inactive | inactive | inactive | inactive | inactive | inactive | – | inactive | – | – | –
O=C(O)c1nn(Cc2ccc(Cl)cc2Cl)c2ccccc12 | inactive | – | inactive | inactive | inactive | inactive | inactive | inactive | inactive | inactive | inactive | inactive | inactive | inactive | inactive | inactive | 1.75% (inactive) and 0.87% (inactive) | inactive
CCNCC | inactive | inactive | inactive | inactive | inactive | inactive | – | inactive | inactive | inactive | inactive | inactive | inactive | inactive | – | – | – | –
c1ccc2c(c1)Nc1ccccc1S2 | inactive | inactive | inactive | inactive | inactive | inactive | – | inactive | – | – | 40.9 µM (active) | inactive | inactive | inactive | – | – | – | –
COC(=O)Nc1nc2ccccc2[nH]1 | inactive | inactive | inactive | inactive | inactive | inactive | – | inactive | 9.69 µM (active) and 8.63 µM (active) | 6.11 µM (active) and 6.86 µM (active) | 6.86 µM (active) and 7.7 µM (active) | inactive | inactive | – | – | – | 0.968% (inactive) and 4.32% (inactive) | inactive
Clc1ccccc1-c1nnc(-c2ccccc2Cl)nn1 | inactive | inactive | inactive | inactive | inactive | inactive | – | inactive | inactive | inactive | inactive | inactive | inactive | – | – | – | – | –
Oc1ccc(Cl)cc1Cl | inactive | inactive | inactive | inactive | inactive | inactive | inactive | inactive | inactive | inactive | inactive | inactive | inactive | – | – | – | – | –
ClCC(Cl)CCl | inactive | inactive | inactive | inactive | inactive | inactive | – | inactive | inactive | inactive | inactive | inactive | inactive | – | inactive | – | – | –
